Source: PubChem BioAssay
Active and inactive are the calls of the source. How the calls were made is not given here.

Experiment: P. aeruginosa biofilm formation inhibitors, primary screen, PAO1 strain, BacTiter-Glo luminescence, LB-PBS (AID 1144)
Settings: 12 h, higher = more signal

z-score, inactive:
COCCOC(=O)N1C(=O)[C@@]2(c3ccccc31)[C@H](c1ccc(O)cc1)N1[C@H](c3ccccc3)[C@H](c3ccccc3)OC(=O)[C@H]1[C@@H]2C(=O)N1CCCCCCC1 -1.17
C[N+](C)(C)CCCCNC(=O)[C@H]1C[C@H]2C(=O)N[C@@H](Cc3ccccc3)C(=O)N2[C@H]1c1cccc(OCCO)c1 -0.495
CC(C)[Si](C#CCCc1ccccc1)(O[C@H](c1ccccc1)c1cn(Cc2ccccc2)nn1)C(C)C -0.778
COc1ccc([Si](C)(C)[C@@H]2[C@@H](CC(=O)N3Cc4ccccc4C[C@H]3CO)O[C@]3(C(=O)N(Cc4cccc(N5CCOC5=O)c4)c4ccccc43)[C@H]2C)cc1 0.291
CN1C(=O)[C@@H]2[C@@H](CC(COc3ccccc3)=C3[C@@H](CCc4ccccc4)OB(O)C[C@@H]32)C1=O 0.32
COc1cc(C(O)C2C=CC3C(=O)N(c4ccccc4)C(=O)C3N2Nc2ccccc2F)cc(OC)c1OC (configuration not stated) 0.0706
CCCCN1CC=CC23O[C@@H]4/C=C\CCCOC(=O)C4[C@H]2C(=O)N(C(CO)C(C)C)[C@@H]3C1=O (some centres not stated) 1.3
O=C1N(CCS(=O)(=O)c2ccccc2)c2ccccc2C[C@]12N=C(c1ccc(OCCCO)cc1)O[C@@H]2c1ccccc1 0.851
O=C1NC(=O)C2C1C=CC(C(O)c1ccc([N+](=O)[O-])cc1)N2Nc1ccccn1 (configuration not stated) -0.295
O=C1[C@H]2C=C(I)[C@H](C[C@@H]2OCCCCCCO)[C@@]12CO2 -0.04
CN(C)C(=O)[C@]1(Cc2ccccc2)N=C(c2ccc(OCCCO)cc2)O[C@@H]1c1ccccc1CN=[N+]=[N-] -0.754
Cc1ccc(C(C)CC(O)C2C=CC3C(=O)N(C)C(=O)C3N2Nc2ccccc2)o1 (configuration not stated) -0.368
CCCCCCc1nc(-c2ccc(-c3ccc(Cl)c(Cl)c3)o2)cc2c1[Si](C(C)C)(C(C)C)OC2 -1.51
CC1CC/C=C\[C@H]2OC34C=CCN(c5ccc(Cl)cc5)C(=O)[C@H]3N(CCCCCCO)C(=O)[C@]4(C)C2C(=O)O1 (some centres not stated) 0.306
C=C(CCCC)/C(=C/C[C@H](OC(=O)c1ccncc1)c1cccc(OCCO)c1)c1cnc2ccccc2c1 0.124
C[C@@H]1ON(c2ccccc2)[C@H](c2ccccc2)[C@H]1C(=O)O -0.525
CCOC(=O)C1=CC[C@@H](c2ccc(OC)cc2)N(S(=O)(=O)c2ccc(C)cc2)[C@H]1CC -0.785
COC(=O)[C@@]1(Cc2ccc(OC)cc2)[C@H]2c3cc(C(=O)N(C)C)[nH]c3C[C@H]2CN1C(=O)c1ccccc1 0.857
CCCCC(O)C1C=CC2C(=O)N(c3ccccc3)C(=O)C2N1Nc1ccccc1 (configuration not stated) -0.279
CC(C)OC(=O)CC(=O)CC(O)c1cccc([N+](=O)[O-])c1 (configuration not stated) -2.34
O=C1NC(=O)C2C1C=CC(C(O)c1ccc(B(O)O)cc1)N2Nc1ccc(Cl)cc1Cl (configuration not stated) -0.661
O=C1c2ccccc2[C@@]2(Cc3ccccc3N(Cc3ccccc3)C2=O)[C@H](c2ccc(CO)cc2)N1Cc1ccccc1Cl -1.09
CO[C@H]1O[C@H](CO)[C@@H](OC(=O)Nc2ccccc2)[C@H](OC(=O)Nc2ccccc2)[C@H]1OC(=O)Nc1ccccc1 -1.41
COCCCNC(=O)[C@@]1(CCS(=O)(=O)c2ccccc2)COC(c2ccc(OCCCO)cc2)=N1 0.86
COc1ccc(C(O)C2C=CC3C(=O)NC(=O)C3N2Nc2ccc(Cl)cc2Cl)c2ccccc12 (configuration not stated) -1.13
O=C1C[C@@](C(=O)O)(c2ccc([N+](=O)[O-])cc2)[C@@H](c2ccc(CO)cc2)N1C1CCCCC1 0.381
CC(C)(C)N1CC=CC23O[C@@H]4/C=C\CCCOC(=O)C4[C@H]2C(=O)N(CCCCCO)[C@@H]3C1=O (some centres not stated) 1.27
